Values joined by “and” are separate entries in the source; they are usually repeats but may differ in a detail not shown here. Equal entries are not always repeated. Records with an inconclusive call do not appear. Active and inactive are the calls of the source. Unless noted, calls come from the whole dose curve; as a rule, active = well fitted curve in either direction with a large enough effect (not every such curve was filed as active); inconclusive = small, poorly fitted or top-dose-only effect, or another doubt; inactive = flat fitted curve, though single readings scatter.
Legend:
[1] = Cell Viability - BJ (AID 421; calls by dose curve;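 note: potency is the fitted concentration of half-maximal effect; cells exposed to compound for 40 hours at 37 °C before readout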); conditions: BJ fibroblast viability, qHTS
How it was run: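 Normal human BJ foreskin fibroblasts, 1500/well in complete medium, treated 40 hr at 37 °C. Cellular ATP by CellTiter-Glo luminescence; normalized to DMSO and 100 uM tamoxifen, AC50 from Hill fit.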

[2] = Cell Viability - MRC5 (AID 434; calls by dose curve;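 note: potency is the fitted concentration of half-maximal effect; potency reflects cytotoxicity seen as loss of intracellular ATP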); conditions: MRC5 lung fibroblast viability, qHTS
How it was run: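 qHTS cytotoxicity in human lung fibroblast MRC5 cells; 40 hr treatment, 37 °C; cellular ATP by luciferase luminescence; DMSO = 0%, 100 uM tamoxifen = 100% inhibition; Hill-fit AC50.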

[3] = Cell Viability - SK-N-SH (AID 435; calls by dose curve;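 note: potency is the fitted concentration of half-maximal effect; compound exposure lasted 40 h at 37 °C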); conditions: SK-N-SH neuroblastoma cell viability qHTS
How it was run: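 SK-N-SH human neuroblastoma cells (1500/well) were exposed to compounds in complete medium for 40 h at 37 °C, and intracellular ATP was then measured by CellTiter-Glo luminescence. AC50 was taken from Hill fits, normalized to DMSO and 100 uM tamoxifen.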

[4] = Cell Viability - N2a (AID 540; active = well fitted curve in the direction sought with a large enough effect; an effect the other way counts as inactive or inconclusive; note: nearly all actives have a fitted effect of over 45% in size; note: potency is the fitted concentration of half-maximal effect;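 for activity change, negative = cytotoxicity: plate controls were DMSO alone for no effect and tamoxifen control for full effect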); conditions: N2a mouse neuroblastoma cell viability; activity change, negative = cytotoxicity: at 92.2 µM (top of the series)
How it was run: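 Luminescent ATP signal (CellTiter-Glo, 20 min at room temperature) served as the viability read-out after N2a cells were treated with compounds for 40 hours at 37 °C. Concentration-response data were fitted to the Hill equation for AC50.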

[5] = Cell Viability - SH-SY5Y (AID 544; active = well fitted curve in the direction sought with a large enough effect; an effect the other way counts as inactive or inconclusive; note: nearly all actives have a fitted effect of over 55% in size; note: potency is the fitted concentration of half-maximal effect); conditions: SH-SY5Y neuroblastoma cell viability; viability change, negative = cytotoxic: at 92.2 µM (top of the series)
How it was run: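 Luminescent ATP read-out (CellTiter-Glo) measures loss of viable SH-SY5Y neuroblastoma cells after 40 hr compound exposure at 37 °C. AC50 values derive from standard Hill modelling of qHTS concentration-response data.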

[6] = Cell Viability - Renal Proximal Tubule (AID 545; active = well fitted curve in the direction sought with a large enough effect; an effect the other way counts as inactive or inconclusive; note: nearly all actives have a fitted effect of over 40% in size; note: potency is the fitted concentration of half-maximal effect); conditions: renal proximal tubule cells viability, primary cells of rat origin; activity change, negative = cytotoxicity: at 91.7 µM (top of the series)
How it was run: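 Primary rat renal proximal tubule cells (1000/well) were treated with compounds for 40 hr at 37 °C in complete medium. Intracellular ATP was measured by CellTiter-Glo luminescence, and AC50 values came from Hill-equation fits of concentration-response data.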

[7] = Cellular Toxicity (caspase-3) HepG2 (AID 654; active = well fitted curve in the direction sought with a large enough effect; an effect the other way counts as inactive or inconclusive;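 note: cells exposed to compound for 16 hours before reading; 0% = DMSO alone and 100% = caspase signal from 100 µM tamoxifen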); conditions: HepG2 caspase-3 activation, luminescence; series mostly up to 92.2 µM
How it was run: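 Cells plated 5 hr at 37 °C, compound added, incubated 16 hr at 37 °C. Caspase-Glo 3/7 reagent followed, 20 min at room temperature, then luminescence read. Activation scored as signal increase; AC50 from Hill fit.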

[8] = Cellular Toxicity (caspase-3) HUV-EC-C (AID 656; active = well fitted curve in the direction sought with a large enough effect; an effect the other way counts as inactive or inconclusive); conditions: HUV-EC-C cells, caspase-3 activation (apoptosis); series mostly up to 92.2 µM
How it was run: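 HUV-EC-C endothelial cells, 1000/well, were pre-incubated 5 hr at 37°C, then exposed to compounds for 16 hr at 37°C. Caspase-Glo 3/7 luminescence was read after 20 min at room temperature. AC50 came from Hill fits, normalized to DMSO and 100 uM tamoxifen.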

[9] = Cellular Toxicity (caspase-3) Mesangial (AID 660; active = well fitted curve in the direction sought with a large enough effect; an effect the other way counts as inactive or inconclusive;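 note: combined caspase 3 and 7 activity read by Caspase-Glo luminescence; cells exposed to compound for 16 h before the caspase read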); conditions: mesangial cells, normalized: DMSO 0%, 100 µM tamoxifen 100%; at 91.7 µM (top of the series)
How it was run: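 Mesangial cells, 1000/well, 5 h settle at 37 °C; compound 16 h, 37 °C; Caspase-Glo 3/7 reagent 20 min RT; luminescence. Norm.: DMSO = 0%, tamoxifen 100 uM = 100%. AC50, Hill fit.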

[10] = Cellular Toxicity (caspase-3) N2a (AID 665; active = well fitted curve in the direction sought with a large enough effect; an effect the other way counts as inactive or inconclusive;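 note: compound exposure lasted 16 h at 37 °C before readout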); conditions: N2a cells, luminescence; Potency: caspase-3 activation; series mostly up to 92.2 µM
How it was run: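 N2a cells, 1500/well, 5 h settle at 37 °C; cpd 16 h, 37 °C; Caspase-Glo 3/7, 1 h RT; luminescence. Norm: DMSO = 0, 10 uM staurosporine = 100%. AC50, Hill fit.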

[11] = Cellular Toxicity (caspase-3) NIH 3T3 (AID 666; active = well fitted curve in the direction sought with a large enough effect; an effect the other way counts as inactive or inconclusive;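 note: caspase signal read after 16 h compound exposure; 0% = DMSO basal and 100% = 100 µM tamoxifen stimulation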); conditions: NIH 3T3 caspase-3 activation, apoptosis/toxicity; series mostly up to 92.2 µM
How it was run: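 Luminescence from aminoluciferin released by caspase-3/7 cleavage of a peptide substrate served as read-out. Mouse fibroblast NIH 3T3 cells were exposed to compounds over a concentration range for 16 hours, and AC50 values came from standard Hill modelling.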

[12] = Cellular Toxicity (caspase-3) Renal Proximal Tubule (AID 667; active = well fitted curve in the direction sought with a large enough effect; an effect the other way counts as inactive or inconclusive;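 note: cells exposed to compound for 16 hours at 37 °C before detection; 0% = DMSO basal and 100% = 10 µM staurosporine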); conditions: renal proximal tubule cells, primary cells freshly taken from rat, solvent-only wells 0%, staurosporine 100%; series mostly up to 91.7 µM
How it was run: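 Primary rat proximal tubule cells, 1000/well, 5 h plating at 37 °C, then compound 16 h at 37 °C. Caspase-Glo 3/7 reagent, 1 h RT, luminescence. Normalized to DMSO (basal) and 10 uM staurosporine (100%); Hill-fit AC50.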

[13] = target: Cytochrome P450 3A4 (Homo sapiens) (UniProt P08684); test: qHTS Assay for Activators of Cytochrome P450 3A4 (AID 885; active = well fitted curve in the direction sought with a large enough effect; an effect the other way counts as inactive or inconclusive; note: nearly all actives have a fitted effect of over 65% in size); conditions: recombinant CYP3A4, Luciferin-PPXE luminescence, 60 min; series mostly up to 57.1 µM
How it was run: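 Human CYP3A4 (20 nM) with Luciferin-PPXE at 25 uM (its KM) in 200 mM KPO4; 10 min compound preincubation, then NADPH regeneration and 60 min reaction at RT. Luciferin read by luminescence; normalized to 57 uM ketoconazole full inhibition.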

[14] = Cell Viability - LYMP1-003 - Assay at 24 hr (AID 963; active = well fitted curve in the direction sought with a large enough effect; an effect the other way counts as inactive or inconclusive;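 note: plate controls were DMSO only for no effect and tetraoctylammonium bromide positive control for full effect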); conditions: LYMP1-003 lymphoblastoid cell viability; series mostly up to 92.2 µM
How it was run: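 Cells seeded at 2500/well, 5 hr at 37 C; compounds added; 24 hr at 37 C; CellTiter-Glo added, 30 min room temperature; luminescence read. Decrease in ATP taken as cytotoxicity, AC50 from Hill modelling.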

[15] = target: Peroxisome proliferator-activated receptor alpha (Homo sapiens) (UniProt Q07869); test: qHTS assay for small molecule agonists of the peroxisome proliferator-activated receptor alpha (PPARalpha) signaling pathway (AID 651778; active = well fitted curve in the direction sought with a large enough effect; an effect the other way counts as inactive or inconclusive; note: % of control where 0% means no effect); conditions: PathHunter PPARalpha complementation, chemiluminescence, 6 h; max response: hits give high values
How it was run: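 Chemiluminescence from complemented enzyme reported PPARalpha activation in cells after 6 hr of compound treatment at 37 C. The detection reagent was incubated for 60 min at room temperature, and compounds were scored as agonists.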

[16] = qHTS assay for cell viability of HEK293 cells (AID 743288; active = well fitted curve in the direction sought with a large enough effect; an effect the other way counts as inactive or inconclusive; note: % is set by controls: 0 for no effect and ±100 for the full control effect; nearly all actives have a fitted effect of over 50% in size); conditions: ATP luminescence (CellTiter-Glo), 18 h; max response: hits give low values
How it was run: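 Parental HEK293 cells were seeded at 2,000 cells/well, rested at least 5 h at 37 C, then exposed to compounds in DMSO for 18 h at 37 C. Viability was read as ATP-dependent luciferase luminescence after 30 min at room temperature.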

[17] = qHTS assay for cell viability of the p53RE-bla HCT-116 cell line (AID 743292; active = well fitted curve in the direction sought with a large enough effect; an effect the other way counts as inactive or inconclusive; note: % is set by controls: 0 for no effect and ±100 for the full control effect; nearly all actives have a fitted effect of over 55% in size); conditions: p53RE-bla HCT-116 viability, ATP luminescence, 16 h; series mostly up to 95 µM
How it was run: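 ATP-based luminescence, 16 h compound exposure at 37 C, p53RE-bla HCT-116 cells at 4,000/well.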

[18] = NFAT Signaling Pathway (AID 444); conditions: Jurkat NFAT-bla M1, carbachol, beta-lactamase ratio, 5 h; at 17.2 µM (top of the series) unless noted;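 note: carbachol stimulus at about its EC50 of 1 µM final; % is set by controls: 0 for no effect and ±100 for the full control effect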
How it was run: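 Read-out: CCF4 FRET ratio (460 nm/530 nm) after 1 h RT dye loading, used for %activity and AC50 from titration series. Cells: Jurkat NFAT-β-lactamase/M1 line, treated with compound plus 1 uM carbachol for 5 h, 37 °C.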

[19] = Stat Signaling Pathway (AID 446); conditions: ME-180 SIE beta-lactamase reporter, IL-6 stimulated, 5 h; at 17.2 µM (top of the series) unless noted;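 note: ME-180 cervical cancer cells given 40 pM IL-6 alongside compound; SIE-controlled beta-lactamase reporter measured as 460/530 nm FRET emission ratio; % is set by controls: 0 for no effect and ±100 for the full control effect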
How it was run: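 ME-180 cells carrying a SIE-driven beta-lactamase reporter are stimulated with 40 pM IL-6 for 5 h at 37C in the presence of compound. The 460/530 nm FRET substrate ratio is read after 2.5 h at RT. Data are normalised to 300 pM IL-6 and to 125 nM JAK inhibitor controls.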

[20] = target: Glucocorticoid receptor (Homo sapiens) (UniProt P04150); test: GR-GFP Redistribution (AID 450;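 active = compounds whose dose series gives a full or clear partial fitted curve of increased nuclear translocation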; note: potency is the fitted concentration of half-maximal effect); conditions: U2OS GR-GFP nuclear translocation, laser cytometry, 2 h; series mostly up to 20.6 µM
Chain of Glucocorticoid receptor (Homo sapiens) (P04150 whole entry, looked up): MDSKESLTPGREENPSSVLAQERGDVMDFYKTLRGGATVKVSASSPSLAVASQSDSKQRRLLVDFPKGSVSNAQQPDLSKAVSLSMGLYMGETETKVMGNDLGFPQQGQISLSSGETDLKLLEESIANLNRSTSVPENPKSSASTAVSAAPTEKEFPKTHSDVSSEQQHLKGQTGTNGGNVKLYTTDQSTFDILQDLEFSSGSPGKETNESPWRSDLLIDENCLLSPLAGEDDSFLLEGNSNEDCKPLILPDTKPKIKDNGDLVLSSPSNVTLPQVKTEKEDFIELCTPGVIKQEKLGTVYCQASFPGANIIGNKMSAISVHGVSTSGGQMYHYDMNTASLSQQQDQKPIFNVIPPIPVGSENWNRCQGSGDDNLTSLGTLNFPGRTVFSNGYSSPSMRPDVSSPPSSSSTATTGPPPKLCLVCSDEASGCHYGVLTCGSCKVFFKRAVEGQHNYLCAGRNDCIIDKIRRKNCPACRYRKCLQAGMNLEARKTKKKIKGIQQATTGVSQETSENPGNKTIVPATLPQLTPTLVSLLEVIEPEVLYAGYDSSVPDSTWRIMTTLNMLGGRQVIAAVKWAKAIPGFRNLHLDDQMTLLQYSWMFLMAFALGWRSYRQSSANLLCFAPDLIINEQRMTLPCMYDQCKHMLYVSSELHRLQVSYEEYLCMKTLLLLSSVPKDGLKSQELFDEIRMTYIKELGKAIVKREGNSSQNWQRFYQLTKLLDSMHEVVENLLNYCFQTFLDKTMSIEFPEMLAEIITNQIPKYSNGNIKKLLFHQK

Chain of Peroxisome proliferator-activated receptor alpha (Homo sapiens) (Q07869 whole entry, looked up): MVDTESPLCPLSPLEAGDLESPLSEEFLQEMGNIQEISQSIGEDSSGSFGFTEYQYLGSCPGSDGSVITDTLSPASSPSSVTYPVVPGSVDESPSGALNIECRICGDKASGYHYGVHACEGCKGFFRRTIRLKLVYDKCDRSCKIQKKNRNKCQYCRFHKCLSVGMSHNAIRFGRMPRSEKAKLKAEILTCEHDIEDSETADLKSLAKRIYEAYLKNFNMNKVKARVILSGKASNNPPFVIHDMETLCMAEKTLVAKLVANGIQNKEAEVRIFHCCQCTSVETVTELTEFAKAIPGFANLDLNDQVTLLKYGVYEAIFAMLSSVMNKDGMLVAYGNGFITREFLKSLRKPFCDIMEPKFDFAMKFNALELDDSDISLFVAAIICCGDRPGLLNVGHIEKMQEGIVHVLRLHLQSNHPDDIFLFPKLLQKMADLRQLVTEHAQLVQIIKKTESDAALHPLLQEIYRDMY
Chain of Cytochrome P450 3A4 (Homo sapiens) (P08684 whole entry, looked up): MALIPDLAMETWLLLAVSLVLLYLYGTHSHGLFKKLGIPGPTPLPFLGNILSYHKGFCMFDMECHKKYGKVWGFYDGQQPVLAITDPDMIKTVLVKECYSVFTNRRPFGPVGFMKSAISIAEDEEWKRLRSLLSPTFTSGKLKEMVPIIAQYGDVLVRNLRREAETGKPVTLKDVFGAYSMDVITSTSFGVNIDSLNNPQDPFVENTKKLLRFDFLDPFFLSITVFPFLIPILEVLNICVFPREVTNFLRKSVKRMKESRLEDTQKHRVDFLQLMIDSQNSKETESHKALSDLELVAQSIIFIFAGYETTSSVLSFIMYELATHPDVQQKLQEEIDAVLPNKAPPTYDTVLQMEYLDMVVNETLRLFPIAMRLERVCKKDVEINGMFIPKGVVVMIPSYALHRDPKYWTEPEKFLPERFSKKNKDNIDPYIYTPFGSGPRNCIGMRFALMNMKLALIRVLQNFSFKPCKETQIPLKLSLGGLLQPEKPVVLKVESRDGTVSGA

Nc1ccc2cc3ccccc3cc2c1
inactive: Potency [1] > 92 µM | Potency [2] > 92 µM | Potency [3] > 92 µM | Potency [4] | Potency [5] | Potency [6] | Potency [7] | Potency [8] | caspase-3 activation [9] -0.235% | Potency [10] | Potency [11] | outcome [12] | Potency [13] | Potency [14] | max response [15] -3.75% | max response [16] -16.2% | Potency [17]

CCOC(=O)N1CCN(c2ncnc3c2cnn3-c2ccc(OC)cc2)CC1
inactive: activity change, negative = inhibition [18] 10.2% | activity, negative = inhibition [19] -2.17% | Potency [20] > 20.6 µM

CCOC(=O)C1CCN(c2nc3ccccc3nc2C(C#N)C(=O)OC(C)C)CC1 (stereo unspecified)
inactive: activity change, negative = inhibition [18] 8.02% | activity, negative = inhibition [19] -8.74% | Potency [20] > 20.6 µM

N#CC(C(=O)Nc1ccc(Cl)c(Cl)c1)=C1Nc2ccccc2N1
inactive: activity change, negative = inhibition [18] -3.6% | activity, negative = inhibition [19] -4.82% | Potency [20] > 20.6 µM

c1cc(OCC2CO2)cc(OCC2CO2)c1 (stereo unspecified)
inactive: Potency [7] | Potency [10] | outcome [12] | Potency [14] | max response [15] -3.13% and -3.49% | max response [16] -14.2% | Potency [17]
active: Potency [1] 27.4 µM | Potency [2] 34.7 µM | Potency [3] 9.23 µM | Potency [4] 31.6 µM | Potency [5] 0.251 µM | Potency [6] 31.6 µM

C=C(C)c1ccccc1
inactive: Potency [1] > 92 µM | Potency [2] > 92 µM | Potency [3] > 92 µM | Potency [4] | Potency [5] | Potency [6] | Potency [7] | Potency [8] | caspase-3 activation [9] 0.545% | Potency [10] | Potency [11] | outcome [12] | Potency [14] | max response [15] -0.0788% | max response [16] 1.22% | Potency [17]

CC1(C)CC(=O)C(C=NCC(O)c2ccccc2)=C(O)C1 (stereo unspecified)
inactive: activity change, negative = inhibition [18] -0.832% | activity, negative = inhibition [19] 8.79% | Potency [20] > 20.6 µM

COc1cccc(-c2nnc3sc(-c4ccc(C)cc4)nn23)c1
inactive: activity change, negative = inhibition [18] -10.2% | activity, negative = inhibition [19] 1.68% | Potency [20] > 20.6 µM

CC(C)(C)n1cnc2cc(NS(=O)(=O)c3ccc(Br)cc3)ccc21
inactive: activity change, negative = inhibition [18] -27.1% | activity, negative = inhibition [19] -28% | Potency [20] > 20.6 µM

COC(=O)c1ccc(-c2sc3nc(N4CCOCC4)c4c(c3c2N)CCCC4)o1
inactive: activity change, negative = inhibition [18] -5.04% | activity, negative = inhibition [19] -5.83% | Potency [20] > 20.6 µM

N#Cc1c(N2CCCCC2)nc(N2CCCCC2)c2c1CCN(Cc1ccccc1)C2
inactive: activity change, negative = inhibition [18] -13% | activity, negative = inhibition [19] 17.8% | Potency [20] > 20.6 µM

Cn1c(Cl)nc2c1c(=O)n(Cc1cccc(Br)c1)c(=O)n2C
inactive: activity change, negative = inhibition [18] -23.7% | activity, negative = inhibition [19] 12.7% | Potency [20] > 20.6 µM

Cc1nc2sc3c(NCc4ccco4)ncnc3c2c2c1COC(C)(C)C2
inactive: activity change, negative = inhibition [18] -8.41% | activity, negative = inhibition [19] -18.1% | Potency [20] > 20.6 µM

CCC[C@@H]1C[C@@H](C(=O)N[C@H]([C@@H](C)O)[C@H]2O[C@H](SC)[C@H](O)[C@@H](O)C2O)N(C)C1 (stereo partly specified)
inactive: activity change, negative = inhibition [18] 8.75% | activity, negative = inhibition [19] -0.0835% | Potency [20] > 20.6 µM

Cc1ccc(OCC(O)CNS(=O)(=O)c2ccccc2C(=O)O)cc1 (stereo unspecified)
inactive: activity change, negative = inhibition [18] 6.08% | activity, negative = inhibition [19] 4% | Potency [20] > 20.6 µM

Cc1cc(C)n(S(=O)(=O)Cc2ccccc2)n1
inactive: activity change, negative = inhibition [18] -1.74% | activity, negative = inhibition [19] 14.5% | Potency [20] > 20.6 µM

CCCCCOc1ccc(Cl)cc1CN1CCOCC1
inactive: activity change, negative = inhibition [18] 4.03% | activity, negative = inhibition [19] 4.37% | Potency [20] > 20.6 µM

Brc1cccc(-c2cnc3n2CCCCC3)c1
active: activity change, negative = inhibition [18] -87.3%
inactive: activity, negative = inhibition [19] -10.7% | Potency [20] > 20.6 µM

CCCSC1=C(C#N)C(c2ccc(OC)cc2)C2=C(CC(C)(C)CC2=O)N1 (stereo unspecified)
inactive: activity change, negative = inhibition [18] -24.7% | activity, negative = inhibition [19] -13% | Potency [20] > 20.6 µM

Cn1c2ccccc2c2nn(-c3ccccc3)c(=O)cc21
inactive: activity change, negative = inhibition [18] 2.73% | activity, negative = inhibition [19] 6.09% | Potency [20] > 20.6 µM

Nc1nnc(Cc2ccc(Cl)c(Cl)c2)s1
inactive: activity change, negative = inhibition [18] 2.08% | activity, negative = inhibition [19] 4.97% | Potency [20] > 20.6 µM

Cc1cccc(N2CN=c3s/c(=C\c4ccncc4)c(=O)n3C2)c1
inactive: activity change, negative = inhibition [18] -17.2% | activity, negative = inhibition [19] -0.937% | Potency [20] > 20.6 µM

CCOc1cc2nc(-c3ccc(OC)c(OC)c3)nc(N3CCOCC3)c2cc1OC
inactive: activity change, negative = inhibition [18] -10.2% | activity, negative = inhibition [19] -21.5% | Potency [20] > 20.6 µM

— PubChem BioAssay (NCATS)
